The values that follow come from PubChem BioAssay (EPA / NIEHS).

Calls of active or inactive are those of the source. The calls were made as follows: active = hit-call score of the fitted dose curve at least 0.9, where 1 is the maximum; inactive = score below 0.9.

The experiment is described as follows: BSK_4H_Eotaxin3: BioMAP Diversity Plus: 4H Assay for Eotaxin 3 Biomarker Activity (AID 2283000). The following applies: primary human endothelial cells (HUVEC); actives raise or lower the signal. As for the experimental part: BSK_4H is a cell-based, multiplexed-readout assay that uses umbilical vein endothelium, a human vascular primary cell, with measurements taken at 24 hours after chemical dosing in a 96-well plate.BSK_4H_Eotaxin3 is an assay component measured in the BSK_4H assay. It measures Eotaxin-3 antibody related to regulation of gene expression using ELISA technology.Data from the assay component BSK_4H_Eotaxin3 was analyzed into 1 assay endpoint. This assay endpoint, BSK_4H_Eotaxin3, was analyzed with bidirectional fitting relative to DMSO as the negative control and baseline of activity. Using a type of binding reporter, gain or loss-of-signal activity can be used to understand changes in the signaling as they relate to the gene CCL26. Furthermore, this assay endpoint can be referred to as a primary readout, because this assay has produced multiple assay endpoints where this one serves a signaling function. To generalize the intended target to other relatable targets, this assay endpoint is annotated to the cytokine intended target family, where the subfamily is chemotactic factor.
The levels of cell surface (or secreted, indicated by the prefix "s") biomarker endpoints were measured by ELISA. Overt cytotoxicity to cells in confluent adherent cultures (all systems other than the BT system) was assessed by measuring total protein levels using sulforhodamine B (SRB) staining in parallel cultures at the time of biomarker measurements, indicated as SRB endpoints. For proliferation assays for adherent cell types, individual cell types are cultured at sub-confluence and relative cell numbers quantified by SRB staining at time points optimized for each system (48 h: 3C and CASM3C systems; 72 h: BT and HDF3CGF systems; 96 h: SAg system). SRB was performed by staining cells with 0.1% SRB after fixation with 10% TCA and reading wells at 560 nm.Viability and proliferation of PBMC (T cells) was quantified by Alamar Blue reduction for the SAg and BT systems. For PBMC viability (referred to as PBMC Cytotoxicity within the assay endpoint names), cells were plated (75,000/well in a 96-well plate) and then chemical samples added for 1 h before addition of activators, SEB and TSST-1 (20 ng/mL final concentration each). Cells were incubated for 90 h. Then, Alamar Blue (20 uL/well) (Invitrogen, Cat DAL1100) was added for 6 h, and the plates were read with a fluorescence microplate reader at 546/580 nm (excitation/emission). For PBMC proliferation, cells were plated and activated as above but incubated for only 16 h prior to addition of Alamar Blue. Plates were read after 6 h.
Take `CCCC(=O)OCCC(C)C`: the outcome was inactive.

With `CN(C)c1ccc(C(=C2C=CC(=[N+](C)C)C=C2)c2ccc(N(C)C)cc2)cc1`, the AC50 – broadly, the midpoint of the concentration-response curve, whichever way the signal moves – was 1.17 µM (active). As to `Clc1cc(Cl)c2c(c1)N=C1CCCCCN1C2`, the result was inactive.

`Cc1cc(F)ccc1-c1cc(N2CC[C@@H](O)[C@H]2CO)ncc1N(C)C(=O)C(C)(C)c1cc(C(F)(F)F)cc(C(F)(F)F)c1`: the AC50 was 12.5 µM (active).

`CCCCCCCCCCCO`: the AC50 is 31.6 µM (active). `Cc1ncc(CO)c(CO)c1O`: the outcome was inactive. For the molecule `CC1=CC(=O)/C(=C(/C)O)C(=O)O1`, the outcome was inactive. For `OC12N=C(c3ccccc3)SC1Cc1cc(Cl)ccc12` (stereo not given), the AC50 was 20 µM (active). As to `C[C@]12CC[C@@H]3c4ccc(O)cc4CC[C@H]3[C@@H]1CCC2=O`, the outcome was inactive. For `CO[C@H]1/C=C/O[C@@]2(C)Oc3c(C)c(O)c4c(O)c(c(/C=N/N5CCN(C)CC5)c(O)c4c3C2=O)NC(=O)/C(C)=C\C=C\[C@H](C)[C@H](O)[C@@H](C)[C@@H](O)[C@@H](C)[C@H](OC(C)=O)[C@@H]1C`, the result was inactive. With `Cc1cc2c(cc1C(F)(F)F)N(C(=O)Nc1ccc(Oc3cccnc3C)nc1)CC2`, the result was inactive.

As to `O=c1c(-c2ccc(O)cc2)coc2cc(O)cc(O)c12`, the AC50 is 29.1 µM (active).

`O=C(Nc1ccc(Cl)cc1)Nc1ccc(Cl)c(Cl)c1`: the concentration at half-maximal activity (AC50) was 2.4 µM (active). For the molecule `CC(O)CC(C)(C)O` (stereo not given), the outcome was inactive. Same read-out and setting: the same measure for `Cc1ccc(C(C)C)cc1`: “inactive”.

As for `CCCCCCCC[Si](OCC)(OCC)OCC`, the AC50 was 30.9 µM (active).

Regarding `O=C1c2ccccc2C(=O)N1CCc1noc(-c2ccc(CN3CCCCCC3)s2)n1`, the outcome was inactive. On the same count and under the same terms, the same measure for `c1ccc(C[n+]2cccc3ccccc32)cc1`: “inactive”; for `O=c1ccc2ccccc2o1`: “inactive”.

On to `Cc1cn([C@H]2C[C@H](N=[N+]=[N-])[C@@H](CO)O2)c(=O)[nH]c1=O`, for which the result was inactive. On the same count and under the same terms, the same measure for `O=C(O)Cn1c(=O)n(Cc2ccc(Br)cc2F)c(=O)c2ccc(Cl)cc21`: “inactive”. `O=c1[nH]sc2ccccc12`: the AC50 is 8.99 µM (active). Take `CCCCCCCCOC(=O)c1cc(O)c(O)c(O)c1`: the AC50 was 17.3 µM (active). As for `Clc1ccccc1C(c1ccccc1)(c1ccccc1)n1ccnc1`, the AC50 is 31.3 µM (active). In the case of `Cc1ccc2oc(CN(Cc3ccccc3)C(=O)Nc3c(F)cc(F)cc3F)c(-c3ccc(Cl)cc3)c2c1`, the outcome was inactive. For `Cc1occc1C(=O)Nc1ccc(C(=O)N2CCC(F)(F)/C(=C\C(=O)N3CCC(N4CCCCC4)CC3)c3ccccc32)cc1`, the outcome was inactive. Consider `Cc1oc2c(NC(=O)c3c(Cl)cccc3Cl)cccc2c1C(C)(C)O`, for which the AC50 is 7.04 µM (active).

As to `COCC(C)OCC(C)OCC(C)O` (stereo not given), the result was inactive.

With `Cc1cccc2ccccc12`, the outcome was inactive. For the molecule `CC(C)(c1cc(Br)c(O)c(Br)c1)c1cc(Br)c(O)c(Br)c1`, the concentration at half-maximal activity (AC50) is 30.1 µM (active). On to `O=C=NCCCCCCN=C=O`, for which the result was inactive. Turning to `Oc1ccc2ccccc2c1`, the AC50 was 15.7 µM (active). Consider `C[C@]12CC[C@@H]3c4ccc(O)cc4CC[C@H]3[C@@H]1CC[C@H]2O`, for which the AC50 was 25 µM (active). Turning to `CCCCOC(=O)CC(CC(=O)OCCCC)(OC(C)=O)C(=O)OCCCC`, the outcome was inactive. Still for that read-out and setting: the same measure for `Oc1ccccc1`: “inactive”. Take `COc1ccc2cc(S(=O)(=O)N[C@H](CC(=O)N[C@H](Cc3ccc(CN4[C@H](C)CCC[C@@H]4C)cc3)C(=O)N(C)C(C)C)c3ccc4c(c3)OCO4)ccc2c1`: the AC50 is 11.3 µM (active). For `CCN(Cc1cccc(S(=O)(=O)O)c1)c1ccc(C(=C2C=CC(=[N+](CC)Cc3cccc(S(=O)(=O)O)c3)C=C2)c2ccccc2S(=O)(=O)[O-])cc1`, the outcome was inactive. Regarding `COc1cc(C(=O)NC2CCN(C)CC2)ccc1Nc1ncc2c(n1)N(C1CCCC1)CC(F)(F)C(=O)N2C`, the AC50 was 14.6 µM (active).

`O=C1O[C@H]([C@@H](O)CO)C(O)=C1O`: the result was inactive.

Consider `CCCCOC(=O)c1ccc(O)cc1`, for which the outcome was inactive.
